Screening data (PubChem)
VACV Venus inh: vaccinia inhibition (Venus reporter) | Vaccinia virus Venus reporter expression, fluorescence | Potency, µM (doses to about 36.5 µM), usual class: inhibitors | 330,000 compounds, 0.46% hits; calls by dose curve; tested in A549 cells; note: nearly all actives have a fitted effect of over 30% in size
HCV inh: inhibitors of hepatitis C virus infection | Huh7.5.1 HCVcc-Cre infection, luciferase reporter, 44 h | Potency, µM (doses to about 41.8 µM), hits mostly inhibitors | 340,000 compounds, 3.4% hits | AID 651820; active = well fitted inhibition curve with a large enough effect; inconclusive = small, poorly fitted or top-dose-only effect, or another doubt; inactive = no such curve, though single readings can be large or run the other way
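Infectious HCV cell culture screen: compound-treated cells (1,000/well, pre-plated 4 h) are infected with HCVcc-Cre at roughly 0.5 moi and grown 44 h. Infection is quantified by luciferase signal after 15 min substrate incubation at room temperature.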
Vaccinia mCherry: vaccinia inhibition (mCherry reporter). Vaccinia virus mCherry reporter infection, fluorescence. AID 720579. 310,000 compounds, 0.63% hits. Potency, µM (series often up to 36.5 µM), most hits filed as inhibitors; calls by dose curve; tested in A549 cells; note: nearly all actives have a fitted effect of over 35% in size
Marburg entry inh: inhibitors of Marburg virus binding or cell entry | Marburg virus pseudotyped entry inhibition, cell reporter | 300,000 compounds, 1.8% hits | Potency, µM (highest dose often 37.8 µM), most hits filed as inhibitors | AID 540276; calls by dose curve; tested in HEK293 cells
FMDV inh: foot and mouth disease virus antiviral activity | FMDV antiviral cell-based qHTS | Potency, µM (titrated, usually from 57.9 µM), actives largely listed as inhibitors | 410,000 compounds, 1.2% hits; calls by dose curve; tested in HEK293T cells; note: read-out not given here; nearly all actives have a fitted effect of over 45% in size
Lassa entry inh: inhibitors of Lassa virus binding or cell entry; Lassa virus pseudotype entry inhibition, cell reporter; 300,000 compounds, 1.2% hits; AID 540256; Potency, µM (doses to about 37.9 µM), hits mostly inhibitors; calls by dose curve; tested in HEK293 cells; note: nearly all actives have a fitted effect of over 50% in size
Hits are given with their value; 0 = inactive; ? = inconclusive; - = no result given; [ ] = remark or other dose. In the library only some 5.3% were active in any assay of this set; here they are far more common.

SMILES | VACV Venus inh | HCV inh | Vaccinia mCherry | Marburg entry inh | FMDV inh | Lassa entry inh
CC1CN(CC(=O)N2CCN(Cc3nccn3C)CC2)Cc2cc(Cl)ccc2O1 (stereo not given) | 0 | - | 0 | - | 0 | -
COc1ccc(CNS(=O)(=O)c2ccc3c(c2)CC(C)N3C(=O)C2CC2)cc1 (stereo not given) | 0 | 22µM | 0 | ? | 0 | 0
O=c1cnn([C@@H]2O[C@H](CO)[C@@H](O)[C@H]2O)c(=O)[nH]1 | 0 | 0 | ? | ? | 0 | 0.092µM
COc1cccc(/C(O)=C2\C(=O)C(=O)N(CCN(C)C)[C@@H]2c2ccc(Br)cc2)c1 | - | - | - | 0 | - | -
OC[C@H]1O[C@@H](O[C@H]2[C@H](O)[C@@H](O)[C@H](O)O[C@@H]2CO)[C@H](O)[C@@H](O)[C@@H]1O | 0 | - | 0 | - | 0 | -
CCN(c1ccccc1)S(=O)(=O)c1cc(C(=O)Nc2ccc(F)c(F)c2)ccc1F | ? | 4.5µM | ? | ? | 11µM | 14µM
Cc1cc(C)cc(C(=O)N(CCc2ccccc2)C2CC3CCC(C2)N3C)c1 (stereo not given) | ? | 0 | 0 | 3.16µM | 0 | ?
CC1CN(C(=O)N2CCC(C(=O)NCCCc3ccccc3)CC2)c2cc(Cl)ccc2O1 (stereo not given) | 0 | - | 0 | - | ? | ?
CS(=O)(=O)Nc1ccc(C2=NN(S(=O)(=O)c3ccc(F)cc3)C(c3ccco3)C2)cc1 (stereo not given) | - | 0 | - | - | ? | -
CC(=O)Nc1ccc(S(=O)(=O)Nc2cccc(-c3ccc(N4CCC(C)CC4)nn3)c2)cc1 | 0 | - | 0 | - | ? | 11µM
O=C(Nc1nc2ccccc2[nH]1)c1ccc(Cl)cc1 | 0 | ? | 0 | ? | 0 | 2.5µM
C=CCc1c(C)nc(SC)nc1Nc1ccc(C)cc1 | 0 | 10µM | 0 | ? | 0 | ?
COc1ccc(C2=CC(=O)N(Nc3ccccc3)C2=O)cc1 | 0 | 0 | 0 | ? | ? | 0
COc1ccc(C(=O)Nc2ccc(C(=O)c3ccccc3)cc2)cc1 | 0[7.34 µM] | ? | 0[7.34 µM] | 0 | ? | 0
COc1ccc(OC)c(C2=Nn3c(nnc3-c3cccc(OC(C)C)c3)SC2)c1 | - | 10µM | - | ? | 0 | ?
COc1cc(-c2coc3c(C(=O)NCc4ccc(C(F)(F)F)cc4)cccc23)ccc1O | 0 | - | 0 | - | 0 | -
Cc1cc(C(=O)COc2cccc(-n3cnnn3)c2)c(C)n1-c1ccccc1 | - | 1µM | - | 0 | ? | ?
CCOC(=O)c1c(NC(=O)CSc2nnc(C)s2)sc2c1CCC(C)C2 (stereo not given) | ? | 11µM | - | ? | 0 | ?
CN(C)CCC1(C2=CCCC2)CC/C(=C/c2ccc(Cl)cc2)C1=O (stereo not given) | 11µM | ? | ? | ? | 0 | 13µM
O=C(NC1CCCCC1)c1ccc2c(c1)N(Cc1cccc(Cl)c1)C(=O)c1ccccc1S2=O (stereo not given) | 0 | - | 0 | - | 0 | ?
CC1=NN(c2cccc(C(=O)O)c2)C(=O)/C1=C\C=C/c1ccccc1 | 0 | ? | 0 | ? | 10µM | ?
Cc1ccc(C)c(NC(=O)CSc2nnc(CCCCCNC(=O)OC(C)(C)C)o2)c1 | - | 0 | - | 0 | 16µM | 0
C[C@@H]1CN([C@@H](C)CO)C(=O)Cc2cc(NC(=O)Nc3ccc(C(F)(F)F)cc3)ccc2O[C@@H]1CN(C)S(=O)(=O)c1ccc(Cl)cc1 | 11.2µM | ? | ? | - | ? | -
CCN1/C(=C/C=C/C=C/C=C/c2sc3ccccc3[n+]2CC)Sc2ccccc21 | - | ? | - | - | 10µM | -
COc1ccc(-c2nc(-c3ccccc3)oc2NC(C)c2ccccc2)cc1 (stereo not given) | - | - | - | 0 | - | ?
SMILES | VACV Venus inh | HCV inh | Vaccinia mCherry | Marburg entry inh | FMDV inh | Lassa entry inh
COC(=O)/C=C/c1ccccc1S(=O)(=O)NC(C)C | 0 | - | 0 | - | - | -
COC(=O)c1ccc(Oc2nc(Nc3ccc(C)c(C)c3)nc(N(C)C)n2)cc1 | - | 8.91µM | - | 0 | ? | 0
Cc1cccc(CNC(=O)c2ccc3nc(Cc4ccccc4)oc3c2)c1 | 0 | - | 0 | - | 0 | 0
O=C(OCc1ccc([N+](=O)[O-])cc1)c1cc([N+](=O)[O-])ccc1N1CCOCC1 | 0 | 4.47µM | ? | 0 | 0 | ?
Cc1ccccc1C(=O)Nc1ccc2c(c1)OCCO2 | - | 0 | - | - | 0 | -
COc1ccccc1NCc1nnc2n1CCCCC2 | 0 | - | 0 | - | 0 | 0
O=C(c1ccc(Cl)cc1)C1CCCN(Cc2cccn2-c2cccnc2)C1 (stereo not given) | 0 | 0 | 0 | 0 | ? | 0
CCOc1ccccc1N(C)C(=O)c1c2c(nc3ccccc13)C(=O)N(C1CCCCC1)C2 | 0 | - | 0 | - | ? | 0
Cc1nn(-c2ccccc2)c(Cl)c1C(=O)OCC(=O)NCCc1ccccc1 | 0 | ? | 0 | 11µM | 0 | ?
COc1cccc(/C=N/NC(=O)CNC(=O)C(c2ccccc2)c2ccccc2)c1O | ? | ? | 3.55µM | ? | 0 | 10µM
CCn1cc(C(=O)NCCCN2CCCC(C)C2)c(=O)c2cc(S(=O)(=O)N3CCc4ccccc4C3)ccc21 (stereo not given) | ? | 11.2µM | 0 | ? | 0 | ?
CCCCNc1c(-c2ccc(OC)c(SC(C)CC)c2)nc2cc(C)ccn12 (stereo not given) | ? | 7.1µM | 25µM | - | 28µM | -
